The results in this text go back to PubChem BioAssay AID651813 (National Center for Advancing Translational Sciences (NCATS), 2012).

SMILES strings stand for the structures. Among all 2,100 compounds or so, about 1,100 (52%) were called active. About 27% were inconclusive and are not listed. The set was probably picked from earlier hits. This is one part of the list. Values without a mark were called inactive. The call rests on the fitted dose curve; in most records, active means well fitted inhibition curve with a large enough effect; inconclusive means small, poorly fitted or top-dose-only effect; inactive means no such curve, though single readings can be large or run the other way.
Potency means the concentration at half of the fitted maximal effect.

This assay deals with DNA dC->dU-editing enzyme APOBEC-3G (Homo sapiens) (UniProt Q9HC16). The assay can be described thus: qHTS for inhibitors of Vif-A3G interactions: Cherry picks counterscreen.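 Further: hits raise yellow fluorescence by blocking Vif-driven A3G-eYFP degradation; nearly all actives have a fitted effect of over 70% in size.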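 On max response: max response given as percent of control signal.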 The following applies: HeLa A3G-eYFP + Vif (tagged APOBEC3G with the HIV-1 protein that degrades it), eYFP fluorescence, 24 h. A digest of the protocol: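 Readout is eYFP fluorescence (488 nm excitation, 500-530 nm emission) measured on Acumen Explorer after 24 h compound exposure, several concentrations, at 37 deg C. Cells: HeLa stably co-expressing Vif and C-terminally eYFP-tagged A3G; MG132 positive control.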
DNA dC->dU-editing enzyme APOBEC-3G (Homo sapiens), sequence (Q9HC16 whole entry, looked up): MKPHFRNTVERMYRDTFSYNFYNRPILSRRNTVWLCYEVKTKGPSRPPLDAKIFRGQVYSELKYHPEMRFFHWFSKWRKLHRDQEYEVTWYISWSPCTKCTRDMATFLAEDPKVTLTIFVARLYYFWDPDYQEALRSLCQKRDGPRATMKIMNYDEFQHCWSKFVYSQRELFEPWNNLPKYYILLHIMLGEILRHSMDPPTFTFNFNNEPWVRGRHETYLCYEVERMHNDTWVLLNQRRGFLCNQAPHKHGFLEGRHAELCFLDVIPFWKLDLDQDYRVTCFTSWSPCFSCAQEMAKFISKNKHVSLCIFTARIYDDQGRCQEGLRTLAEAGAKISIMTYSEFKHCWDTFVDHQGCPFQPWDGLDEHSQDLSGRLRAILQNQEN
Background: Quantitative high-throughput screening tests each substance at several concentrations.
Regarding `NC(=O)CSc1nc2c(sc3ccccc32)c(=O)n1CCCC(=O)NCC1CCCO1` (stereo not given), the max response is -5.1%.
The same measure, in the same setting: the figure for `C/C(=N\NC(=S)NCc1ccccc1)c1cccs1` is -28.6%.
As to `CCn1cc(/C=C/c2cc[n+](C)cc2)c2ccccc21`, the Potency was 1.77 µM (active).
For `Nc1nc(-c2cc(O)ccc2[N+](=O)[O-])cc(-c2ccccc2)c1[N+](=O)[O-]`, the Potency was 14 µM (active).
On the same count and under the same terms, the result for `COc1cc2c3nnc(-c4ccc(F)cc4)c-3cn(Cc3ccccc3F)c2cc1OC` reads 20.6 µM (active).
For `Cc1cc(C)c2nccc(/C=C/c3ccc(N(C)C)cc3)c2c1`, the Potency is 11.6 µM (active).
Still for that read-out and setting: the figure for `CC(C)n1cc(NC(=O)c2cc(-c3ccccc3)on2)cn1` is 5.59 µM (active).
As for `Cc1cc(C)c(NC(=O)Cn2c(=O)n(Cc3ccc(C(=O)NCc4ccco4)cc3)c(=O)c3sccc32)c(C)c1`, the Potency was 18.4 µM (active).
Same read-out and setting: the result for `COc1ccc(NC(=O)C2(C)Cc3c(-c4cccc(NC(C)=O)c4)ccnc3O2)cc1` (stereo not given) reads 1.77 µM (active).
On to `CCOc1ccc(-c2cc(C(=O)NCCc3ccc(OC)c(OC)c3)c3c(-c4ccc(F)cc4)[nH]nc3n2)cc1`, for which the max response was -21%.
For the compound `C=CCNC(=O)C(C#N)c1nc2ccccc2nc1N1CCN(Cc2ccccc2)CC1` (stereo not given), the max response is -10.2%.
Regarding `O=C1CCCN1c1ccc(S(=O)(=O)Nc2ccc3c(c2)OCCO3)cc1`, the Potency was 5.59 µM (active).
In the case of `COc1ccc2ccccc2c1C1NC(=O)c2ccccc2N1` (stereo not given), the Potency was 4.98 µM (active).
The same measure, in the same setting: the result for `O=C1N/C(=C\c2ccccc2)c2ccccc21` reads 0.994 µM (active).
On the same count and under the same terms, the result for `C=C(NC(=O)C(=C)NC(=O)c1csc(C2=NC3c4csc(n4)C4NC(=O)c5csc(n5)C(C(C)(O)C(C)O)NC(=O)C5CSC(=N5)/C(=C/C)NC(=O)C(C(C)O)NC(=O)c5csc(n5)C3(CC2)NC(=O)C(C)NC(=O)C(=C)NC(=O)C(=C)NC(=O)C(C(C)C)NC2C=Cc3c(C(C)O)cc(nc3C2O)C(=O)OC4C)n1)C(N)=O` (stereo not given) reads 7.04 µM (active); that for `C=CCOc1c(Cl)cc(C(=S)N2CCCC2)cc1OCC`, 15.8 µM (active); that for `COc1cccc(N2CC(O)=C(c3nc4ccccc4s3)C2=N)c1`, 7.9 µM (active).
On the same count and under the same terms, the figure for `Cc1ccccc1N1C(=O)c2cccc3c(N(C)CCO)ccc(c23)C1=O` is 4.61 µM (active).
On to `COc1ccc(-c2cc(-c3nnc(COC(=O)c4ccncc4)o3)c3ccccc3n2)cc1OC`, for which the max response was -0.16%.
For `CSc1nsc(/C=C/Nc2ccc(F)cc2)c1C#N`, the Potency is 16.4 µM (active).
Same read-out and setting: the figure for `CCOC(=O)c1sc2cc([N+](=O)[O-])cc(SCC(C)C)c2c1N` is 2.31 µM (active).
On the same count and under the same terms, the figure for `Cc1ccc(S(=O)(=O)N2CCCCC2)cc1NC(=O)Cn1ncc(Cl)c(Cl)c1=O` is 12.5 µM (active).
On the same count and under the same terms, the figure for `Cc1nc(NC(=O)/C=C/c2ccco2)sc1C` is 6.27 µM (active).
As to `COc1ccc(-c2nnc(NC(=O)c3ccc([N+](=O)[O-])o3)o2)c(OC)c1`, the max response is -27.9%.
On to `CC1(C(=O)NCc2cccs2)Cc2c(-c3ccc(C(N)=O)cc3)ccnc2O1` (stereo not given), for which the Potency is 9.94 µM (active).
